Test results as given in PubChem BioAssay (EPA / NIEHS).
Results filed as inconclusive are left out. Calls of active or inactive are those of the source. Rule for the calls, unless noted: active = hit-call score of the fitted dose curve at least 0.9, where 1 is the maximum; inactive = score below 0.9.

Key:
[1] = CCTE_Mundy_HCI_Cortical_Synap_Neur_Matur_NeuriteLength: CCTE's Synaptogenesis and Neurite Maturation Assay in rat cortical cells for Neurite Length, Mundy Lab (AID 2284214)
How it was run: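 DMSO-normalised neurite length, from high-content imaging of anti-MAP2-stained rat cortical cells fixed at DIV 12. Glia were suppressed with AraC (DIV 5) before chemical exposure from DIV 7.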

[2] = CCTE_Mundy_HCI_Cortical_Synap_Neur_Matur_NeuriteSpotCountPerNeuron: CCTE's Synaptogenesis and Neurite Maturation Assay in rat cortical cells for Neurite Spot Count per Neuron Count, Mundy Lab (AID 2284215)
How it was run: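 Synapse density is scored as synaptophysin spots along neurites per neuron in fixed rat cortical neurons, measured at DIV 12 after chemical dosing at DIV 7. DMSO is the negative control and activity baseline.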

[3] = CCTE_Mundy_HCI_Cortical_Synap_Neur_Matur_SynapseCount: CCTE's Synaptogenesis and Neurite Maturation Assay in rat cortical cells for Synapse Count, Mundy Lab (AID 2284218)
How it was run: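 Endpoint: synapses/neuron by HCI (synaptophysin puncta on MAP2-labelled neurites, Hoechst nuclei). Rat primary cortical cells, AraC DIV 5, dosed DIV 7, fixed DIV 12; DMSO negative control.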

[4] = CCTE_Mundy_HCI_Cortical_Synap_Neur_Matur_NeuriteCount: CCTE's Synaptogenesis and Neurite Maturation Assay in rat cortical cells for Neurite Count, Mundy Lab (AID 2284222);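 note: exposure from day 7 to day 12 in vitro with readout at day 12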
How it was run: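 Rat primary cortical cells; AraC added at DIV 5, chemicals dosed with media change at DIV 7 through DIV 12. MAP2/synaptophysin/Hoechst immunostaining, high-content imaging of neurite number; fitted relative to DMSO.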

[5] = CCTE_Mundy_HCI_Cortical_Synap_Neur_Matur_CellBodySpotCount: CCTE's Synaptogenesis and Neurite Maturation Assay in rat cortical cells for Cell Body Spot Count, Mundy Lab (AID 2284223)
How it was run: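 Synapse number at neuronal cell bodies was quantified as synaptophysin puncta per neuron in rat cortical cultures exposed from DIV 7 to DIV 12. Values were normalised to DMSO.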

[6] = UKN2_HCS_IMR90_cell_viability: Viability Assessment in the University of Konstanz (UKN) Leist Lab Neural Crest Cell Migration Assay in human induced IMR90 Pluripotent Stem Cells (UKN2) (AID 2284233);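 note: viability of neural crest cells differentiated from IMR90 iPSC measured by calcein-AM fluorescence imaging; cells exposed to compound for 24 h after a 24 h migration phase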
How it was run: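 cMINC format, iPSC-derived neural crest (IMR90); 24 h migration (EGF/FGF, N2-S), then 24 h toxicant. Calcein-AM/H-33342 stain 30 min; fluorescence intensity by HCS; DMSO-normalised, bidirectional fitting.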

[7] = CCTE_Mundy_HCI_Cortical_NOG_NeuronCount: CCTE's Neurite Outgrowth Assay in rat cortical cells for Neuron Count, Mundy Lab (AID 2284236; active = hit-call score of the fitted dose curve at least 0.9, where 1 is the maximum;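 note: neurons counted by imaging betaIII-tubulin and Hoechst stained cortical cells; cells exposed to compound for about 48 hours before fixation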)
How it was run: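 Read-out: neuron number by high-content imaging of betaIII-tubulin (Alexa Fluor-488) and Hoechst-labelled rat primary cortical cells.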

[8] = CCTE_Mundy_HCI_Cortical_NOG_BPCount: CCTE's Neurite Outgrowth Assay in rat cortical cells for Branch Point Count, Mundy Lab (AID 2284237)
How it was run: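 Measured 50.33 h after dosing, this morphology endpoint uses rat primary cortical cultures labelled for betaIII-tubulin. Branch points are quantified by high-content imaging, with DMSO as negative control and baseline.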

[9] = CCTE_Mundy_HCI_hNP1_Casp3_7: CCTE's Caspase-Glo 3/7 Assay in human neuroprogenitor cells for Apoptosis, Mundy Lab (AID 2284240)
How it was run: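 Neuroepithelial-lineage stem cells from WA09 embryonic cells were treated with chemicals after 40–44 h of culture. Twenty-four hours later, caspase-3/7 activation was detected luminescently after a 30 min room-temperature reagent step, with DMSO as baseline.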

[10] = CCTE_Mundy_HCI_hNP1_CellTiter: CCTE's Cell Titer-Glo 2 Assay in human neuroprogenitor cells for Viability, Mundy Lab (AID 2284241; active = hit-call score of the fitted dose curve at least 0.9, where 1 is the maximum)
How it was run: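 Measures ATP content in human neural progenitors derived from WA09 embryonic cells. Read-out at 26.5 hours after dosing, with DMSO serving as the negative control and baseline.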

[11] = IUF_NPC2c_oligodendrocyte_migration_120hr: Leibniz Research Institute for Environmental Medicine (IUF) 120-hour Neural Progenitor Cell Migration Assay for Oligodendrocyte Migration (NPC2c) (AID 2284297);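 note: O4-positive oligodendrocyte migration distance divided by radial glia migration distance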
How it was run: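 Primary hNPC spheres migrating on extracellular matrix, exposed five days to a 7-point dilution series with solvent control. Oligodendrocyte migration was scored by high-content imaging of O4 immunostaining and expressed relative to radial glia distance.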

[12] = IUF_NPC2a_radial_glia_migration_120hr: Leibniz Research Institute for Environmental Medicine (IUF) 120-hour Neural Progenitor Cell Migration Assay for Radial Glia Migration (NPC2a) (AID 2284298)
How it was run: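 In this multiplexed test, fetal hNPC spheres migrate radially on poly-D-lysine/laminin in N2 medium (37C, 5% CO2, pH 7.2-7.6) under continuous compound exposure over five days. Migration is scored at 120 h from automated Hoechst nuclear imaging.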

[13] = IUF_NPC2a_radial_glia_migration_72hr: Leibniz Research Institute for Environmental Medicine (IUF) 72-hour Neural Progenitor Cell Migration Assay for Radial Glia Migration (NPC2a) (AID 2284299)
How it was run: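 Spheres of human primary neural progenitors migrate on poly-D-lysine/laminin under compound exposure at 37C, 5% CO2. The 72 h radial glia migration distance comes from brightfield images, measured manually.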

[14] = IUF_NPC2b_neuronal_migration_120hr: Leibniz Research Institute for Environmental Medicine (IUF) 120-hour Neural Progenitor Cell Migration Assay for Neuron Migration (NPC2b) (AID 2284300)
How it was run: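 Neurons identified by TUBB3 immunostaining and Hoechst nuclei; migration distance measured automatically on fixed wells at 120 h, normalized to glia migration. Exposure spanned five days of differentiation in N2 medium, seven test concentrations.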

[15] = IUF_NPC3_neuronal_differentiation_120hr: Leibniz Research Institute for Environmental Medicine (IUF) 120-hour Neuronal Differentiation Assay (NPC3) (AID 2284301)
How it was run: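 Neuronal differentiation of primary human neural progenitors measured by high-content imaging: percent TUBB3+ of Hoechst+ nuclei within migrated area at 120 h, seven-point serial dilution plus solvent control, gain or loss relative to DMSO.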

[16] = IUF_NPC4_neurite_length_120hr: Leibniz Research Institute for Environmental Medicine (IUF) 120-hour Neuronal Morphology Assay for Neurite Length (NPC4) (AID 2284302)
How it was run: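 Neurons from differentiating human fetal neural progenitor spheres are scored for average neurite length after five days of compound exposure. Fitting uses DMSO as negative control.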

[17] = IUF_NPC5_oligodendrocyte_differentiation_120hr: Leibniz Research Institute for Environmental Medicine (IUF) 120-hour Oligodendrocyte Differentiation Assay (NPC5) (AID 2284304; active = hit-call score of the fitted dose curve at least 0.9, where 1 is the maximum;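 note: primary human fetal neural progenitor spheres plated to migrate and differentiate; share of O4-positive cells among Hoechst nuclei found by CNN image analysis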)
How it was run: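 Human primary NPC neurospheres migrating and differentiating on laminin for 120 h under continuous compound exposure (serial dilution, solvent control). Endpoint: percent O4+ oligodendrocytes among Hoechst nuclei, detected by CNN image analysis, with DMSO as negative control.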

[18] = IUF_NPC2-5_cytotoxicity_72hr: Cytotoxicity Assessment at 72 hours in the Leibniz Research Institute for Environmental Medicine (IUF) Neural Progenitor Cell Migration and Differentiation Assay for Cytotoxicity (NPC2-5) (AID 2284306; active = hit-call score of the fitted dose curve at least 0.9, where 1 is the maximum;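 note: LDH release into supernatant measured by resorufin fluorescence marking membrane damage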)
How it was run: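 Primary human neural progenitor spheres migrate and differentiate on laminin. Compound is present from the start of differentiation, with DMSO kept at or below 0.1%. At 72 h, supernatant LDH is quantified fluorometrically, with values fitted in the positive direction.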

[19] = IUF_NPC2-5_cell_number_120hr: Cell Number Assessment at 120 hours in the Leibniz Research Institute for Environmental Medicine (IUF) Neural Progenitor Cell Migration and Differentiation Assay (NPC2-5) (AID 2284308);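 note: count of Hoechst-stained nuclei in migration zone around plated human neural progenitor spheres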
How it was run: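 Cell number is taken as all Hoechst-positive nuclei detected in the area into which cells migrate out of the sphere, scored at 120 h and referenced to DMSO solvent control, which was kept at no more than 0.1%.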

[20] = IUF_NPC2-5_viability_120hr: Viability Assessment at 120 hours in the Leibniz Research Institute for Environmental Medicine (IUF) Neural Progenitor Cell Migration and Differentiation Assay (NPC2-5) (AID 2284312)
How it was run: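 Human fetal (GW 16-19) neural progenitor spheres of 0.3 mm were plated on poly-D-lysine/laminin in N2 differentiation medium and exposed from day 0 for 120 h, with half-medium refresh at day 3. Viability was read as alamar blue resazurin-to-resorufin fluorescence against DMSO.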

[21] = CCTE_Mundy_HCI_iCellGluta_NOG_NeuriteLength: CCTE's Neurite Outgrowth Assay in iCellGluta cells for Neurite Length, Mundy Lab (AID 2284318; active = hit-call score of the fitted dose curve at least 0.9, where 1 is the maximum)
How it was run: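 Automated high-content imaging of betaIII-tubulin (Alexa Fluor-488) and Hoechst-stained cells gave neurite length, normalized to the DMSO baseline.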

[22] = IUF_NPC1_cytotoxicity_72hr: Cytotoxicity Assessment at 72 hours in the Leibniz Research Institute for Environmental Medicine (IUF) Neural Progenitor Cell Proliferation Assay (NPC1) (AID 2284332; active = hit-call score of the fitted dose curve at least 0.9, where 1 is the maximum;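 note: rising LDH signal means more cytotoxicity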)
How it was run: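 Readout is fluorescence from LDH-dependent resazurin conversion, sampled from culture medium after compound contact lasting 72 h. Each well holds one 0.25-0.35 mm human progenitor sphere kept at 37C, 5% CO2 with EGF and FGF.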

[23] = CCTE_Mundy_HCI_iCellGluta_NOG_NeuronCount: CCTE's Neurite Outgrowth Assay in iCellGluta cells for Neuron Count, Mundy Lab (AID 2284340; active = hit-call score of the fitted dose curve at least 0.9, where 1 is the maximum;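 note: cells fixed about 48 h after compound addition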)
How it was run: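 Neuron count read by automated high-content imaging of Hoechst 33342 and betaIII-tubulin/Alexa Fluor-488 labelling in human iPSC glutamatergic neurons. Activity fitted relative to DMSO.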

[24] = CCTE_Mundy_HCI_iCellGluta_NOG_NeuriteCount: CCTE's Neurite Outgrowth Assay in iCellGluta cells for Neurite Count, Mundy Lab (AID 2284342; active = hit-call score of the fitted dose curve at least 0.9, where 1 is the maximum;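 note: chemical exposure about 48 hours starting 2 hours after plating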)

Measured: outcome

C[C@@H]1CC[C@@H](C(C)(C)O)[C@H](O)C1
inactive: all assays above
